HT1080 IDH1KD tx = qHTS for induction of synthetic lethality in tumor cells producing 2HG: qHTS for the HT-1080-IDH1KD cell line; HT-1080 IDH1 knockdown viability, ATP luminescence, 48 h; Potency, µM (doses to about 46.1 µM), inactives show at the highest dose activity, negative = toxicity, most hits filed as cytotoxic; 360,000 compounds, 2% hits; AID 686971, 2013;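 note: 0% = DMSO wells and -100% = cell-free medium wells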
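Using the IDH1-knockdown HT-1080 line run in the same batch and compound series as the NT line, viability after 48 h at 37 °C was determined by CellTiter-Glo luminescence and expressed as % activity.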
KB-3-1 tox = qHTS assay for MDR1-selective chemotherapeutics: Primary screen using the parental adenocarcinoma cell KB-3-1. KB-3-1 viability, CellTiter-Glo ATP luminescence, 72 h. Potency, µM (series often up to 46.1 µM), actives largely listed as cytotoxic. 400,000 compounds, 1.4% hits. AID 1347075, 2019; note: % is set by controls: 0 for no effect and ±100 for the full control effect; nearly all actives have a fitted effect of over 60% in size
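Multi-concentration cytotoxicity screen in KB-3-1 cells grown in DMEM lacking phenol red with 10% FBS. After 72 h at 37 °C with compound, ATP-dependent luminescence was recorded.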
HT1080-NT tox = qHTS for induction of synthetic lethality in tumor cells producing 2HG: qHTS for the HT-1080-NT fibrosarcoma cell line. HT-1080-NT fibrosarcoma viability, CellTiter-Glo ATP luminescence, 48 h. 360,000 compounds, 1.6% hits. Potency, µM (series often up to 46.1 µM), inactives show at the top dose activity, negative = less viability, hits mostly cytotoxic;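 note: NT is the 2HG producing partner of a matched IDH1 knockdown line; 0% = DMSO-treated cells and -100% = media-only wells without cells; nearly all actives have a fitted effect of over 55% in size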
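Viability by CellTiter-Glo luminescence after 48 h compound exposure at 37C of HT-1080-NT cells (750/well, RPMI, 5% FBS). % activity scaled between DMSO wells and medium-only wells, then curve-fitted and categorized by curve class.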
ATXN viability = Viability Counterscreen for Primary qHTS for Inhibitors of ATXN expression; 400,000 compounds, 0.49% hits; S2 cells (HEK-293 line with an ATXN2-luciferase reporter) viability, CellTiter-Fluor protease fluorescence, 24 h; AID 651635, 2014; Potency, µM (doses to about 56.7 µM), usual class: cytotoxic; note: nearly all actives have a fitted effect of over 40% in size
KB-V1 cytotox = qHTS assay for MDR1-selective chemotherapeutics: Primary screen using the drug-selected MDR subline cells KB-V1; KB-V1 MDR cells viability, CellTiter-Glo, 72 h; Potency, µM (top dose mostly 46.1 µM), most hits filed as cytotoxic; 400,000 compounds, 3.4% hits; note: % is set by controls: 0 for no effect and ±100 for the full control effect; nearly all actives have a fitted effect of over 60% in size
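qHTS viability screen in drug-selected KB-V1 MDR cells: 72 h compound treatment at 37 degrees C, ATP luminescence end point.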
ATXN2 expr inh = Primary qHTS for Inhibitors of ATXN expression; 360,000 compounds, 0.72% hits; HEK-293 ATXN2-luciferase reporter, luminescence, 24 h; Potency, µM (titrated, usually from 57 µM), for inactives: top-dose activity change, negative = inhibition, hits mostly inhibitors; note: % is set by controls: 0 for no effect and ±100 for the full control effect; nearly all actives have a fitted effect of over 55% in size
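ATXN2-luciferase reporter cells (luciferase flanked by upstream and downstream ATXN2 gene portions) were treated 24 h at 37 °C with compounds at up to 57 uM. SteadyGlo luminescence gave expression; GF-AFC fluorescence gave viability.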
Starred values were filed as active, the others as inactive. Only some compounds are listed: those with a hit (about 6.2% of all), similar ones and a draw of the others. Calls come from the whole dose curve; as a rule, active = well fitted curve in the direction sought with a large enough effect; inconclusive = small, poorly fitted or top-dose-only effect, or another doubt; inactive = no such curve, though single readings can be large; an effect the other way counts as inactive or inconclusive. Potency is the fitted concentration of half-maximal effect.

Screening O=C(Nc1cccc(C(F)(F)F)c1)c1cc(-c2ccc(Cl)s2)nc2ccccc12 returned KB-3-1 tox inactive, ATXN viability inactive, KB-V1 cytotox inactive and ATXN2 expr inh 2%.
Screening O=C(NCc1ccc(F)cc1)c1noc2c1CCCCC2 returned HT1080 IDH1KD tx 1%, KB-3-1 tox inactive, HT1080-NT tox 8%, ATXN viability inactive, KB-V1 cytotox 16µM* and ATXN2 expr inh 33%.
Nc1ccccc1O was read as HT1080 IDH1KD tx 18µM*, KB-3-1 tox inactive, HT1080-NT tox 21µM*, ATXN viability inactive, KB-V1 cytotox inactive and ATXN2 expr inh -3%.
COc1ccc(C(=O)CN2CCN(CCN3C(=O)c4cccc5cccc(c45)C3=O)CC2)cc1 was read as HT1080 IDH1KD tx -30%, KB-3-1 tox inactive, HT1080-NT tox -27%, ATXN viability inactive, KB-V1 cytotox inactive and ATXN2 expr inh -37%.
COc1ccc(C2=C(C)C(N3CCC(C(=O)NCc4ccc(C)o4)CC3)=NS2(=O)=O)cc1 was read as KB-3-1 tox inactive, ATXN viability inactive, KB-V1 cytotox inactive and ATXN2 expr inh 4%.
`COc1ccc(C(=O)C2CCN(S(=O)(=O)c3ccc4c(c3)OCCO4)CC2)cc1` gave HT1080 IDH1KD tx inconclusive, KB-3-1 tox inconclusive, HT1080-NT tox -28%, ATXN viability inactive, KB-V1 cytotox 23µM* and ATXN2 expr inh -24%.
COCCn1c(SCC(=O)NCCCN2CCCC2=O)nc2sc3c(c2c1=O)CCCC3 was read as HT1080 IDH1KD tx 0%, KB-3-1 tox inactive, HT1080-NT tox -3%, ATXN viability inactive, KB-V1 cytotox 21µM* and ATXN2 expr inh -2%.
`C=CCn1c(-c2cccnc2Cl)nc2cc(Cl)c(Cl)cc21` gave HT1080 IDH1KD tx -24%, KB-3-1 tox inactive, HT1080-NT tox -22%, ATXN viability inactive, KB-V1 cytotox inactive and ATXN2 expr inh 9%.
For CC(C)c1ccc2[nH]c3c(c2c1)CCC/C3=N\NC(=O)c1ccncc1 the results were HT1080 IDH1KD tx inconclusive, KB-3-1 tox inconclusive, HT1080-NT tox inconclusive, KB-V1 cytotox inconclusive and ATXN2 expr inh -38%.
Screening CCOC(=O)c1cc(OC(=O)c2cc(OC)c(OC)c(OC)c2)n(-c2ccccc2)n1 returned KB-3-1 tox inactive, ATXN viability inactive, KB-V1 cytotox inactive and ATXN2 expr inh 2%.
Screening COc1ccccc1C(=O)Nc1nnc(SCc2cc(=O)c3ccccc3[nH]2)s1 returned KB-3-1 tox inactive, ATXN viability inconclusive, KB-V1 cytotox inactive and ATXN2 expr inh -13%.
For CCOc1cc(C(=O)Nc2cc(C)ccn2)cc(OCC)c1OCC the results were HT1080 IDH1KD tx -23%, KB-3-1 tox inconclusive, HT1080-NT tox -17%, ATXN viability inactive, KB-V1 cytotox inactive and ATXN2 expr inh 15%.
Screening Cc1ccc2c(c1)Oc1ccc(NC(=O)CCCl)cc1C(=O)N2 returned HT1080 IDH1KD tx 16µM*, KB-3-1 tox inactive, HT1080-NT tox inconclusive, ATXN viability inactive and KB-V1 cytotox inconclusive.
Screening NCCN1CCN(CC(=O)N2c3ccccc3C(=O)Nc3cccnc32)CC1 returned KB-3-1 tox inactive, ATXN viability inactive, KB-V1 cytotox inactive and ATXN2 expr inh 10%.
COc1ccc2nc(SCC(=O)c3c(C)[nH]c4ccccc34)nc(C)c2c1 was read as KB-3-1 tox inactive, ATXN viability inactive, KB-V1 cytotox inconclusive and ATXN2 expr inh -11%.
